This assay has as its target human Peroxisome Proliferator-activated Receptor alpha (PPARa), PPARA (gene 5465) (UniProt Q07869). As to the kind of experiment: ATG_hPPARa_EcoTox2: Attagene TRANS-FACTORIAL EcoTox-2 HepG2 Assay for human Peroxisome Proliferator-activated Receptor alpha (PPARa). The procedure: ATG_EcoTox2 is a cell-based, multiplexed assay created by modifying the existing Attagene TRANS-FACTORIAL system to include a panel of nuclear receptors from some or all the following species: human (Homo sapiens), african clawed frog (Xenopus laevis), rainbow trout (Oncorhynchus mykiss), japanese medaka (Oryzias latipes), and zebrafish (Danio rerio). The ECOTOX2-FACTORIAL format uses HepG2, a human liver cell line, with measurements taken at 24 hours after chemical dosing in a 24-well plate. ATG_hPPARa_EcoTox2 is one of 29 assay components calculated in the ATG_EcoTox2 assay. It is designed to make measurements of mRNA induction, a form of inducible reporter, as detected with fluorescence intensity signals by Reverse transcription polymerase chain reaction (RT-PCR) and Capillary electrophoresis technology.The assay endpoint ATG_hPPARa_EcoTox2 was analyzed in the positive analysis fitting direction relative to DMSO as the negative control and baseline of activity. Using a type of inducible reporter, measures of mRNA for gain-of-signal activity can be used to understand the reporter gene at the transcription factor-level as they relate to the gene PPARa. Furthermore, this assay endpoint can be referred to as a primary readout, because this assay has produced multiple assay endpoints where this one serves a reporter gene function. […]

Records with an inconclusive call do not appear. Active and inactive are the calls of the source. Rule for the calls: active = hit-call score of the fitted dose curve at least 0.9, where 1 is the maximum; inconclusive = response in the unintended direction; inactive = score below 0.9.

Chain of human Peroxisome Proliferator-activated Receptor alpha (PPARa), PPARA (gene 5465) (Q07869 whole entry, looked up): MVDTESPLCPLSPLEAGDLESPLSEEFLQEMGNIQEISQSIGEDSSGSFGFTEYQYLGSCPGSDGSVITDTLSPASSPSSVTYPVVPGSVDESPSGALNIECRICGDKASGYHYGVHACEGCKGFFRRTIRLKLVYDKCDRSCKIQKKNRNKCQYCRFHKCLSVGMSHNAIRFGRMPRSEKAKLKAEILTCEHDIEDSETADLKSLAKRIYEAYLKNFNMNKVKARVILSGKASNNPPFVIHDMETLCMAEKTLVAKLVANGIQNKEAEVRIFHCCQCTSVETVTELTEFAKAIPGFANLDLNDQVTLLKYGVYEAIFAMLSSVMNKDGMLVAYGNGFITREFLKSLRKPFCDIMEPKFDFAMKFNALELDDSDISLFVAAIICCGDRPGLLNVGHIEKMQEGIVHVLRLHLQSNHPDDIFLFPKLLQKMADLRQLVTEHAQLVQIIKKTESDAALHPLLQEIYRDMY

One may read the AC50 as the concentration at which the activity in the assay is half-maximal. Turning to `O=C(O)C(F)(F)C(F)(F)C(F)(F)C(F)(F)C(F)(F)C(F)(F)C(F)(F)F`, the half-maximal activity concentration (AC50) was 11.4 µM (active).

Regarding `O=S(=O)(O)C(F)(F)C(F)(F)C(F)(F)C(F)(F)C(F)(F)C(F)(F)F`, the half-maximal activity concentration (AC50) is 23 µM (active).
